Source: PubChem BioAssay
In the library only some 21% were active in any assay of this set; here they are far more common.
Pf growth 96h = P. falciparum growth inhibition at 96 hour, primary screen for plastid delayed-death inhibitors; 320,000 tested, 6.9% active; P. falciparum luciferase reporter growth, 96 h; Potency, µM (top dose mostly 28.7 µM), inactives show top-dose activity change, negative = inhibition, most hits filed as inhibitors; note: potency is the fitted concentration of half-maximal effect; % is set by controls: 0 for no effect and ±100 for the full control effect
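Readout is luminescence from an integrated firefly luciferase in P. falciparum. Red cells, 2% hematocrit and 0.05% parasitemia final, were cultured with compound through two parasite generations (96 hours) at 37 C, 5% CO2.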
Pf growth 48h = P. falciparum growth inhibition at 48 hours (one generation) | AID 504832 | Potency, µM (titrated, usually from 28.7 µM), without a hit: at the top dose activity change, negative = inhibition, usual class: inhibitors | P. falciparum luciferase growth in erythrocytes, 48 h | 310,000 tested, 5.9% active; note: potency is the fitted concentration of half-maximal effect; % is set by controls: 0 for no effect and ±100 for the full control effect
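Compounds are pin-transferred into medium, infected erythrocytes (2% hematocrit, 0.1% parasitemia final) are added, and plates sit one parasite generation at 37 C in 5% CO2. Detection reagent is then added and luminescence measured.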
HCMV antiviral = blocks human cytomegalovirus replication. HFF cells, HCMV-luciferase reporter, 72 h; hits give low values. activity change, negative = inhibition, % at 57.5 µM. 410,000 tested, 4.5% active. AID 1259415; in the data active = activity change below about -60%; inconclusive = no clear call, values can overlap the other calls; inactive = above about -39%; note: % is set by controls: 0 for no effect and ±100 for the full control effect
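Two-dose cell screen: HFF monolayers treated with compounds and infected with luciferase-expressing HCMV at 1 PFU/cell, 72 h at 37C, then lysed for luciferase measurement.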
CHX counter = counter-screen hit for Shiga toxin inhibitors, cycloheximide; cell reporter, cycloheximide protein synthesis inhibition counterscreen; max response, %; 300,000 tested, 12% active; AID 2314; in the data active = max response mostly above about 13%, no sharp cut-off; inactive = mostly below about 14%; note: read at 38.3 µM for the half of the compounds with a filed dose; 0% is about no effect
HCV inh = inhibitors of hepatitis C virus infection; Huh7.5.1 HCVcc-Cre infection, luciferase reporter, 44 h; Potency, µM (highest dose often 41.8 µM), for the others: at the highest dose activity change, negative = inhibition, hits mostly inhibitors; 340,000 tested, 3.4% active; note: potency is the fitted concentration of half-maximal effect; % is set by controls: 0 for no effect and ±100 for the full control effect
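After 44 h co-culture of compound, cells and HCVcc-Cre (~0.5 moi), substrate is added for 15 min at room temperature and luciferase measured over 15 sec. Cells were seeded at 1,000/well and pre-cultured 4 h.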
Shiga inhibitor = inhibitors of Shiga toxin in Vero cells; Vero cells, Shiga toxin protein synthesis inhibition reporter; inhibition, % at 38.7 µM; 290,000 tested, 9.2% active; in the data active = inhibition mostly above about 28%, no sharp cut-off; inactive = mostly below about 43%; note: 0% is about no effect
* hit, by the source's call; i = inactive; ? = inconclusive; . = not tested or not shown. Unless noted, calls come from the whole dose curve; as a rule, active = well fitted inhibition curve with a large enough effect; inconclusive = small, poorly fitted or top-dose-only effect, or another doubt; inactive = no such curve, though single readings can be large or run the other way.

SMILES | Pf growth 96h | Pf growth 48h | HCMV antiviral | CHX counter | HCV inh | Shiga inhibitor
CC(C)C[C@H](NC(=O)[C@@H](N)Cc1ccccc1)C(=O)N[C@@H](Cc1ccccc1)C(=O)N[C@@H](CCC(N)=O)C(=O)N1CCC[C@H]1C(=O)N[C@@H](CCC(N)=O)C(=O)N[C@@H](CCCN=C(N)N)C(=O)N[C@@H](Cc1ccccc1)C(N)=O | . | . | . | -1.2 | . | -11.2
COc1cc2c(cc1OC)C1O[C@](c3ccsc3)(C2)OC2=C1C(=O)OC1(CCCCC1)C2 | 1.35µM* | ? | . | -1.0 | . | i
COc1ccc(CC2(CO)CCN(S(=O)(=O)N(C)C)CC2)cc1 | 5.86µM* | 24.8% | -20.4 | -1.7 | -3.4% | 19.3
COc1ccc(C(=O)COC(=O)/C=C/c2ccccc2[N+](=O)[O-])cc1 | . | . | ? | . | 6.4% | .
O=C1c2ccccc2NC(c2cnc3ccccc3n2)N1O (stereo not drawn) | 11.7% | 343.0% | 54.8 | 49.4* | -10.4% | 71.4*
Cc1sc2nc(CN3CCCCC3)nc(Cl)c2c1C | ? | 5.6% | 20.9 | 15.2* | ? | 14.2
COc1ccc(N(C)C(=O)c2cc3c(s2)-c2ccc(Cl)cc2S(=O)(=O)C3)c(OC)c1 | 13.1µM* | ? | ? | 9.0 | ? | -9.2
CCCc1cc(=O)n2[nH]c(NCc3c(F)cccc3Cl)nc2n1 | 11.7µM* | 0.1% | 5.7 | 4.0 | 2.7% | 28.8
O=C1CC(c2ccc(F)cc2)CC2=C1C(c1ccc([N+](=O)[O-])o1)Nc1ccccc1N2 (stereo not drawn) | ? | ? | -24.4 | 11.8* | ? | 17.7
FC(F)(F)c1cccc(NC(=S)NCC2COc3ccccc3O2)c1 (stereo not drawn) | 17.9% | 5.0% | ? | -1.8 | ? | -3.0
COc1cc(NC(=O)c2cc(-c3cccnc3)nc3ccc(Br)cc23)cc(OC)c1 | -20.9% | ? | -37.0 | -1.4 | ? | -13.9
Cc1cc(C)c(/C=N/n2c(C)cc(C)c(C#N)c2=O)c(C)c1 | 10.4µM* | ? | -17.2 | -4.1 | -19.0% | -5.5
Cc1ccc(NC(=O)CN2C(=O)COc3ccc(S(=O)(=O)Nc4ccccc4)cc32)c(C)c1 | . | . | 5.5 | . | . | .
COCCCN1C(=O)c2[nH]nc(-c3cc(C)cc(C)c3O)c2C1c1ccc(O)c(OC)c1 (stereo not drawn) | ? | 9.28µM* | -12.8 | -0.9 | ? | -4.2
O=c1cnnc(N/N=C/c2ccccn2)[nH]1 | ? | ? | -32.3 | -1.5 | 6.31µM* | -17.8
CCCCc1c(-c2ccc(OC)cc2)ncn1CCc1ccccc1OC | . | . | -85.4* | . | . | .
CCCCCCCCn1c2c(c(=N)c3ccccc31)CCC2 | -45.3% | 12.4% | -97.0* | 1.1 | 2.82µM* | 22.5
O=C(Nc1ccc2c(c1)OCO2)C1CC1 | 82.1% | 104.4% | 197.6 | . | 1.9% | .
O=C(Nc1cccc(-c2csc(-c3ccccc3)n2)c1)c1cccs1 | 0.329µM* | . | -27.5 | 7.0 | 10µM* | 19.1
COCCCNC(=O)Cn1cnc2c(OCc3ccccc3)ncnc21 | . | . | 29.1 | . | 28.8% | .
COc1cc(O)c2c(=O)c(-c3ccc(O[C@@H]4O[C@H](CO)[C@@H](O)[C@H](O)[C@H]4O)cc3)coc2c1 | 156.7% | 69.1% | 66.7 | 39.1* | -13.3% | 111.3*
COc1ccc(OC)c(CNS(=O)(=O)c2cn(C)cn2)c1 | 3.9% | 14.3% | 33.2 | 8.0 | 12.8% | 16.9
O=[N+]([O-])c1ccccc1OC/C(=N\O)c1ccccc1 | 61.1% | 3.7% | 23.2 | 14.8* | -0.4% | 41.0*
N#CCOC(=O)C1CCN(S(=O)(=O)c2ccc3c(c2)OCCO3)CC1 | 12.1% | ? | -9.4 | . | 1.4% | .
O=C(Nc1ccccc1CC[N+](=O)[O-])N1CCN(c2ccccc2)CC1 | 11.7µM* | 10.4µM* | -24.1 | 12.5 | -6.6% | -6.0
SMILES | Pf growth 96h | Pf growth 48h | HCMV antiviral | CHX counter | HCV inh | Shiga inhibitor
c1ccc(-c2ccc(CN3CCSCC3)cc2)cc1 | 13.1µM* | 262.2% | -1.7 | 24.6* | -24.4% | 77.3*
Cc1ccn2c(Nc3ccc4c(c3)OCO4)c(-c3ccco3)nc2c1 | . | . | 50.5 | . | . | .
CCC(CC)NC(=O)Nc1ccc(C)cc1 | 60.9% | -7.5% | 27.5 | 10.2 | -8.2% | 26.4
COC(=O)[C@@]12CCCCN1[C@H](c1ccc(SC3CCCCC3)c(OC)c1)[C@@H]1C(=O)N(C)C(=O)[C@@H]12 | 8.28µM* | 8.28µM* | -8.3 | . | -4.6% | .
Cc1ccc(-c2noc(CSc3nnc(CCc4ccccc4)n3-c3ccccc3)n2)cc1 | . | ? | -35.1 | 2.2 | ? | -9.0
CC(C)[C@@H](C(=O)NC1CCN(Cc2ccccc2)CC1)N1C(=O)N2CCc3c([nH]c4ccccc34)[C@@]2(C)C1=O | 7.38µM* | ? | -65.2* | -3.7 | -52.2% | -8.5
COc1ccc(C(=O)OCC(=O)NC(C)CCc2ccccc2)cc1 (stereo not drawn) | 1.4% | 4.7% | -29.4 | -1.6 | 0.4% | 3.4
CCOc1ccc(-c2cc3nc(C4CCN(C(=O)OC(C)(C)C)CC4)c(C(=O)O)cn3n2)cc1 | ? | 0.465µM* | -32.1 | 23.9* | 3.5% | -5.2
O=C(NCC1CCCO1)c1cc(S(=O)(=O)N2CCCCC2)ccc1Cl (stereo not drawn) | 17.8% | 3.8% | -23.2 | . | -0.2% | .
OCc1ccccc1Cn1ccnc1 | . | . | 20.7 | . | . | .
CCOc1ccc(C(=O)Nc2cnn(Cc3ccc(Cl)c(Cl)c3)c2)cc1 | ? | -2.9% | -70.0* | -1.3 | 12.6µM* | 5.8
O=C(NCc1ccco1)Nc1ccc2nsnc2c1 | -21.6% | 41.0% | 27.0 | 30.4* | ? | 42.0
COc1ccc(-c2[nH]ncc2/C=N\NC(=O)c2cccs2)cc1OC | 17.0% | 2.2% | -1.4 | 35.9* | -22.0% | 87.3*
COc1cc(C(=O)Nc2ccc(S(=O)(=O)Nc3cnc4ccccc4n3)cc2)cc(OC)c1OC | 11.7µM* | ? | -0.9 | -0.9 | 13.8% | -17.5
COc1ccc2nc(SCC(=O)Nc3cc(OC)c(OC)cc3C(=O)O)c(C)cc2c1 | -19.9% | 31.6% | 7.9 | 5.7 | -6.5% | 13.9
Cc1ccc(S(=O)(=O)Nc2cccc(CP(=O)(c3ccccc3)c3ccccc3)c2)cc1 | 9.28µM* | 3.29µM* | -32.0 | -3.4 | -15.9% | -8.2
Cn1c(=O)c(/C=C/c2ccc(F)cc2)nc2ccccc21 | -4.5% | ? | 64.5 | 35.6* | ? | 75.0*
O=C(Nc1ccncc1)c1cc(-c2ccccn2)nc2ccccc12 | ? | -12.1% | 14.1 | 1.1 | -6.7% | -9.3
O=S(=O)(c1cccc(-c2nc3ccccc3s2)c1)N1CCOCC1 | ? | . | 49.2 | 14.0 | -27.3% | 2.2
COc1ccccc1OCCCOc1ccc(C)cc1Br | -12.1% | 121.0% | -33.7 | 45.5* | ? | 73.8*
